High-throughput results: PubChem BioAssay, several laboratories
Shown are actives, neighbours in structure and some others; about 3.5% of the full set was active somewhere.
FBA Mtb inh: inhibits M. tuberculosis FBA enzyme; P9WQA3; purified M. tuberculosis FBA, fluorescence read-out; inhibition, % at 1 µM; hit rate 2.3% among 360,000; AID 588726; in the data active = inhibition above about 27%;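 note: 0% = vehicle and 100% = reference inhibitor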
Target sequence (P9WQA3 whole entry, looked up): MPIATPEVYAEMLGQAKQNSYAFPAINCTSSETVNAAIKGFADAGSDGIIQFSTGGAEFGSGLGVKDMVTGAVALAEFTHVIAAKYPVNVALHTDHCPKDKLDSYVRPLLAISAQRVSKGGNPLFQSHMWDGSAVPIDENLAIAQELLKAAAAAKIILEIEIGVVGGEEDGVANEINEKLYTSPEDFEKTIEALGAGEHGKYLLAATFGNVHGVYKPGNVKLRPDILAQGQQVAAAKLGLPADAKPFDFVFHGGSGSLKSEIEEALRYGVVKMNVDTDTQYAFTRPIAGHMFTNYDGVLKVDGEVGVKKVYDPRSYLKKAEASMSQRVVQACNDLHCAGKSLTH
GDH-TPI counter-1: GDH-TPI coupled enzyme inhibition counter-screen. GDH-TPI coupled enzyme counterscreen, NADH absorbance. inhibition, % at 4.8 µM. hit rate 1.2% among 360,000; in the data active = inhibition above about 30%;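 note: 0% = DMSO wells and 100% = wells lacking the enzyme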
Rv3671c inh: inhibitors of M. tuberculosis serine protease Rv3671c | hit rate 0.048% among 320,000 | P9WHR9 | inhibition, % at 5.96 µM; in the data active = inhibition above about 38%;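 note: extracellular domain of Rv3671c used as enzyme; 0% = enzyme with DMSO and 100% = no enzyme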
Target sequence (P9WHR9 whole entry, looked up, the tested form may be a part): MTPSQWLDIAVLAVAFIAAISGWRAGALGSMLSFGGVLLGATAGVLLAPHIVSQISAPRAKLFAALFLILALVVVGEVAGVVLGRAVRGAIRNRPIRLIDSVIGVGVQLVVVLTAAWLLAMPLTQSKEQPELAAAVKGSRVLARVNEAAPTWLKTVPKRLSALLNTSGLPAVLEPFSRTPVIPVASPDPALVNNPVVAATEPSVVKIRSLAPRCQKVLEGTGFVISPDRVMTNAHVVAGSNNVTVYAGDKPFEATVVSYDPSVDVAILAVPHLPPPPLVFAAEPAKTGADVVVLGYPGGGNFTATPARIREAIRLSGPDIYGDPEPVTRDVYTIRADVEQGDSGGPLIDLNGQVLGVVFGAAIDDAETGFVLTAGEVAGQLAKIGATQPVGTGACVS
Mtb betalactam: beta-lactam sensitization of Mtb H37Rv; M. tuberculosis H37Rv growth with meropenem, percent inhibition; inhibition, % at 25 µM; hit rate 0.27% among 330,000; AID 434955;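 note: growth measured after seven days incubation then overnight dye step; 0% = bacteria only wells and 100% = bacteria with antibiotic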
UGM FP inh: blocks M. tuberculosis UGM enzyme. P9WIQ1. purified UGM, fluorescence polarization probe displacement. inhibition, % at 10 µM. hit rate 0.06% among 320,000; in the data active = inhibition above about 10%, passing the limit was not always enough
Mtb FBA confirm: Mtb FBA inhibition, confirmed | inhibition, % at 1 µM | AID 651616 | shares compounds with FBA Mtb inh | hit rate 78% among 5,600 | purified M. tuberculosis FBA, fluorescence read-out; in the data active = inhibition above about 27%;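 note: 0% = vehicle wells and 100% = reference inhibitor wells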
GDH-TPI counter-2: counter-screen for M. tuberculosis FBA inhibitors: GDH-TPI coupled enzyme inhibition. hit rate 81% among 5,600. shares compounds with FBA Mtb inh. GDH-TPI coupled enzyme counterscreen, fluorescence. inhibition, % at 1 µM; in the data active = inhibition above about 10%
GDH-TPI dose: counter-screen for M. tuberculosis FBA inhibitors: GDH-TPI dose response | AID 652145 | GDH-TPI coupled enzyme assay, fluorescence, artifact counterscreen | shares compounds with FBA Mtb inh | hit rate 79% among 170 | IC50, µM
* marks the source's active call; other numbers are inactive results; . = not tested or not shown; + = active, no number. Unless noted, the rule behind the calls is not given here.

SMILES | FBA Mtb inh | GDH-TPI counter-1 | Rv3671c inh | Mtb betalactam | UGM FP inh | Mtb FBA confirm | GDH-TPI counter-2 | others
COc1ccc(-n2[nH]c3c(cnc4ccccc43)c2=O)cc1 | 2.1 | . | . | . | . | . | .
CC(=O)c1ccc2c(c1)c(C#N)c1ccccc1[n+]2[O-] | 93.6* | 15.5 | . | . | . | 8.4 | -0.4
COc1cc(OC)c(NC(=O)C2CC(=O)N(c3ccc4c(c3)OCCO4)C2)cc1Cl (stereo not given) | 0.0 | 2.8 | 15.2 | -12.1 | . | . | .
CCN(CC)C(=O)C1=C(C)N(CCCOC)C(=O)C(CC(=O)NC2CC2)C1 (stereo not given) | 1.7 | 13.7 | . | . | . | . | .
Cc1ccc(-n2c([S-])c(C(=O)NC(C)c3ccccc3)[n+]3ccccc23)cc1 (stereo not given) | 1.2 | 4.4 | -0.7 | 1.0 | -3.6 | . | .
CCCCNC(=O)CCC(=O)Nc1ccc2nc(N3CCN(C)CC3)cc(C)c2c1 | 22.7 | 2.6 | -5.1 | 3.4 | 8.7 | . | .
O=C(NCc1ccco1)c1ccc2c(c1)N(Cc1ccc(Cl)cc1)CCS2 | 22.5 | 0.0 | -0.4 | -1.5 | 1.0 | . | .
CCOc1cc(C2NC(=O)CCC2[N+](=O)[O-])cc(Br)c1OCC (stereo not given) | 4.7 | -2.6 | -2.9 | 6.4 | 1.1 | . | .
COc1ccc(CNC(=O)C(=O)NCCCn2ccnc2)cc1 | 13.4 | -0.6 | 3.0 | 5.1 | 2.0 | . | .
O=S(=O)(Nc1ccc2ccccc2n1)c1ccc2c(c1)CCO2 | 1.9 | 7.1 | 1.9 | -1.3 | 0.8 | . | .
N=c1c(S(=O)(=O)c2ccccc2)cc2c(=O)n3ccccc3nc2n1CCCN1CCOCC1 | 51.9* | 9.6 | -1.1 | 2.5 | 0.8 | 48.1* | 38.2*
Cc1cccc(C)c1OCC(O)CN(Cc1ccccc1O)C1CCCCC1 (stereo not given) | 32.2* | -1.3 | 7.1 | -13.1 | 2.1 | 44.4* | 30.9*
CCN(c1ccccc1)S(=O)(=O)c1nnc(NC(=O)C(C)C)s1 | 4.7 | 3.2 | -1.1 | 4.8 | -1.5 | . | .
O=C(O)C(Oc1ccc2cc(-c3ccc(Cl)cc3)c(=O)oc2c1)c1ccccc1 (stereo not given) | 103.7* | 4.4 | . | -5.9 | -2.6 | + | +
C=CCNC(=O)C1CCN(c2cc(C)nc(-c3ccccc3)n2)CC1 | -2.3 | 1.6 | 2.4 | -0.4 | -0.6 | . | .
Cc1csc(NC(=O)c2cc3c(s2)-c2ccccc2OC3)n1 | 39.3* | 18.8 | -15.0 | 1.5 | 0.4 | 123.3* | 102.0*
Cc1nn(CC(=O)NCCN2CCCCC2C)c(=O)c2cc(-c3ccccc3)nn12 (stereo not given) | 2.5 | 6.9 | 1.1 | -5.0 | 3.2 | . | .
COc1ccc(C(C(=O)NC(C)(C)C)N(C(=O)CCC(=O)Nc2ccccn2)C2CCCCC2)cc1 (stereo not given) | -1.0 | -6.8 | 1.5 | -9.8 | 0.3 | . | .
COc1cccc(CNC(=O)c2ccc3c(c2)N(C)CCS3)c1OC | 88.0* | -8.7 | 1.6 | -1.1 | -2.4 | 49.2* | 45.0*
C=CCn1c2ccccc2c(=O)c2cc(C#Cc3cc(OC)cc(OC)c3)ccc21 | 56.2* | 30.9* | -31.7 | 9.2 | 1.7 | 9.6 | 6.5
CCc1nn(CC(=O)N(C)C2CCCCC2)c(=O)c2cc3cc(C)ccc3n12 | -2.3 | -3.5 | 2.7 | 4.6 | 0.6 | . | .
O=C(Nc1ccc2c(c1)OCO2)C1Cc2c(-c3ccc4c(c3)OCO4)ccnc2O1 (stereo not given) | 35.8* | -6.2 | . | . | . | 77.0* | 60.8*
COCCCNC(=O)/C(C#N)=C/c1c(N2CCN(C)CC2)nc2c(C)cccn2c1=O | 91.9* | 1.3 | -6.8 | -3.5 | 0.6 | 55.6* | 43.7*
CCc1cc(=O)oc2cc(OCC(=O)N3CCC[C@H]3C(=O)O)ccc12 | 35.4* | 14.7 | 0.8 | -4.4 | 5.5 | + | +
Cc1cc(=O)oc2cc(OCC(=O)N3CCCC(C)C3)ccc12 (stereo not given) | 24.0 | 10.7 | 3.0 | -11.1 | -1.5 | . | .
SMILES | FBA Mtb inh | GDH-TPI counter-1 | Rv3671c inh | Mtb betalactam | UGM FP inh | Mtb FBA confirm | GDH-TPI counter-2 | others
COc1ccc2nc(-c3ccccc3)cc(C(=O)OCC(=O)N3CCCCC3)c2c1 | 87.0* | 0.5 | -41.8 | 59.8 | 2.2 | + | +
CC(=O)OC[C@H]1O[C@@H](Sc2cccc3cccnc23)[C@H](OC(C)=O)[C@@H](OC(C)=O)[C@H]1OC(C)=O | 34.5* | -1.4 | 3.2 | -9.8 | 2.1 | 66.7* | 83.3*
COc1ccc2nc(-c3ccccc3)cc(C(=O)OCC(=O)N3CC(C)OC(C)C3)c2c1 (stereo not given) | 110.4* | 9.6 | -29.7 | 64.8 | -0.1 | 38.1* | 29.8*
COc1ccc(OC)c(/C=C/C(=O)Nc2cccc(S(=O)(=O)N3CCCC3)c2)c1 | 30.0* | 8.4 | -84.0 | -8.3 | -2.9 | 48.7* | 43.2*
O=C(NCc1ccc(OC(F)(F)F)cc1)C1CC(c2cccc(F)c2)=NO1 (stereo not given) | 3.5 | 7.4 | -4.6 | -6.1 | 1.9 | . | .
CN1CCN(C(=O)c2cc3ccccc3oc2=O)CC1 | 1.9 | 1.5 | -0.1 | -1.7 | -1.4 | . | .
CCN(CC)CCNC(=O)C(=O)Nc1ccc2c(c1)N(S(=O)(=O)c1cccs1)CCC2 | 4.0 | -1.4 | 4.1 | 5.7 | 6.1 | . | .
CCOc1ccc(C2C(C(=O)OC)=CN(C(C)c3ccccc3)C=C2C(=O)OC)cc1 (stereo not given) | 70.6* | -4.1 | 1.4 | 5.2 | -1.0 | + | +
O=C(Cc1ccccc1F)Nc1ccc2c(c1)CCC2 | 1.3 | 2.2 | -1.0 | -7.6 | 0.6 | . | .
Cc1cnc(C(=O)OCC(=O)N2CCN(S(=O)(=O)c3ccc(Cl)cc3)CC2)cn1 | -1.2 | -1.4 | -11.7 | -2.5 | -1.8 | . | .
COC(=O)C1=CN(Cc2ccc(OC)c(OC)c2)C=C(C(=O)OC)C1c1ccccc1F | 90.9* | 2.2 | . | 2.6 | 1.4 | 61.4* | 46.9*
N#Cc1nc(-c2ccc(OCc3ccccc3)cc2)oc1NCc1ccco1 | 6.9 | 19.8 | 5.6 | -4.5 | -1.3 | . | .
CCC(C)(C)NC(=O)C(c1ccc(C)cc1)N(CC1CCCO1)C(=O)CCC(=O)Nc1ccccn1 (stereo not given) | 1.5 | -2.2 | -0.2 | -4.0 | -0.2 | . | .
CCc1nnc(NC(=O)Cc2ccc(OC)cc2)s1 | 1.6 | 2.3 | -4.1 | 0.4 | 1.6 | . | .
CC1=NCCc2c1[nH]c1cc(O)ccc21 | 74.0* | 27.5 | 5.7 | 0.3 | 31.1* | 93.7* | 47.9*
N=c1c(C(=O)NCCN2CCOCC2)cc2c(=O)n3ccccc3nc2n1Cc1ccc(F)cc1 | 40.3* | 0.0 | -9.2 | 7.1 | -0.8 | 102.8* | 80.7*
O=C(Nc1ccc(-c2nnc(-c3ccco3)o2)cc1)C(c1ccccc1)c1ccccc1 | 7.3 | 19.4 | -4.6 | -10.8 | 0.1 | . | .
COc1ccc(C(=O)N2N=C(c3ccc(NS(C)(=O)=O)cc3)CC2c2cccs2)cc1 (stereo not given) | 0.5 | 12.4 | -20.9 | -8.1 | 4.1 | . | .
COc1ccc(CCn2c(=N)c(C(=O)NC3CCCC3)cc3c(=O)n4ccccc4nc32)cc1 | -4.9 | -2.3 | 7.3 | 9.5 | -0.6 | . | .
COC(=O)C1=CN(Cc2ccc(OC)c(OC)c2)C=C(C(=O)OC)C1c1ccc(F)cc1 | 96.8* | 23.6 | 1.7 | -23.7 | -0.6 | + | 142.1*
